PubChem BioAssay (Tox21)
Inconclusive results are not listed. Unmarked numbers belong to inactive results. Activity calls are given as the source filed them. The call rests on the fitted dose curve; in most records, active means well fitted curve in the direction sought with a large enough effect in the signal ratio in the repeat runs (not every such curve was filed as active); inconclusive means weak or mixed curves, or effect the other way; inactive means no such curve, though single readings can be large or run the other way; the % refers to the signal ratio. Positions of bridges follow the written chain, without caps; N, C: chain ends. Non-standard residues stand in square brackets, D forms with d. Residues, ends and D or L forms follow the SMILES beside them. *: point of attachment. X1 = CC[C@@H](C)[C@@H](N)C1=N[C@H](C(=O)*)CS1; d(aIle) = CC[C@H](C)[C@@H](N)C(=O)O; dOrn = NCCC[C@@H](N)C(=O)O

These compounds were tested against Estrogen receptor (Homo sapiens) (UniProt P03372) (assay: qHTS assay to identify small molecule antagonists of the estrogen receptor alpha (ER-alpha) signaling pathway (AID 743069)). Settings: HEK293 ER-alpha-UAS-bla, beta-lactamase ratio, antagonist mode; series mostly up to 69.4 µM; activity, negative = inhibition: at the top concentration.
Sequence of Estrogen receptor (Homo sapiens) (P03372 whole entry, looked up): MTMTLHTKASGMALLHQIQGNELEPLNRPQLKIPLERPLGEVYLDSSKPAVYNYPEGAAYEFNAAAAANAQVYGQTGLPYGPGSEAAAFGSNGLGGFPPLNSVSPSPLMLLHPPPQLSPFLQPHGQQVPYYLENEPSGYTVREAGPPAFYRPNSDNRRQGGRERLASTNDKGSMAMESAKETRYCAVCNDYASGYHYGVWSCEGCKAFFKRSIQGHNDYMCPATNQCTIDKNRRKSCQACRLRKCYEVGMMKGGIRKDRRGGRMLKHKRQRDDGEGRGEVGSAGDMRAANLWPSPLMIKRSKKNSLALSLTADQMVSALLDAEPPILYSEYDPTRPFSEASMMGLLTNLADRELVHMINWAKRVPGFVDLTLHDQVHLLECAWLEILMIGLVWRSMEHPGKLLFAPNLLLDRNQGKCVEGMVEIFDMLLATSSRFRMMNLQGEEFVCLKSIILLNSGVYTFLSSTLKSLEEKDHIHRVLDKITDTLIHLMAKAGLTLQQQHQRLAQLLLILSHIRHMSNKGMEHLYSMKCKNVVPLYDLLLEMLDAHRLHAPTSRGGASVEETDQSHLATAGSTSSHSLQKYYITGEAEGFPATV
How it was run: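 Screening used a UAS-driven beta-lactamase reporter integrated into HEK293 cells expressing ER-alpha, stimulated with 17beta-estradiol alongside test compounds over 18 hr at 37C; signal came from LiveBLAzer B/G FRET fluorescence.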
On the % scale 0 is the no-effect control and ±100 the full control effect.

| Compound | activity, negative = inhibition | Potency |
| --- | --- | --- |
| C/C(=C\C(=O)OCCCCCCCCC(=O)O)C[C@@H]1OC[C@H](C[C@@H]2O[C@H]2[C@@H](C)[C@H](C)O)[C@@H](O)[C@H]1O | 5.95% | – |
| CC(C)[C@H](NC(=O)[C@H](CC(=O)O)NC(=O)[C@H](CCCCN)NC(=O)[C@@H](N)CCCN=C(N)N)C(=O)N[C@@H](Cc1ccc(O)cc1)C(=O)O (H-RKDVY-OH) | 3.98% | – |
| NC(=O)[C@@H]1CCCN1C(=O)[C@H](Cc1cnc[nH]1)NC(=O)[C@@H]1CCC(=O)N1 | 0.92% | – |
| CC[C@H]1OC(=O)[C@H](C)C(=O)[C@H](C)[C@@H](O[C@@H]2O[C@H](C)C[C@H](N(C)C)[C@H]2O)[C@](C)(OC)C[C@@H](C)C(=O)[C@H](C)[C@H]2N(CCCCn3cnc(-c4cccnc4)c3)C(=O)O[C@]12C | – | inactive |
| C[N+](C)(C)CCOP(=O)(O)OP(=O)([O-])OC[C@H]1O[C@@H](n2ccc(N)nc2=O)[C@H](O)[C@@H]1O | – | inactive |
| Cc1cnc(C(=O)O)c[n+]1[O-] | – | inactive |
| C=CC1=C(C(=O)O)N2C(=O)[C@@H](NC(=O)/C(=N/OCC(=O)O)c3csc(N)n3)[C@H]2SC1 (stereo in doubt) | -4.63% [at 32.6 µM] | – |
| O=P(O)(O)C(O)(Cn1ccnc1)P(=O)(O)O | -4.1% | – |
| C=CC[N+]1([C@H]2C[C@H]3[C@@H]4CC[C@H]5C[C@H](O)[C@@H](N6CCOCC6)C[C@]5(C)[C@H]4CC[C@]3(C)[C@H]2OC(C)=O)CCCC1 | 7.48% | – |
| CC[C@@H](C)[C@@H](N)C1=N[C@H](C(=O)N[C@@H](CC(C)C)C(=O)N[C@@H](CCC(=O)O)C(=O)N[C@@H](C(=O)N[C@@H]2CCCCNC(=O)[C@@H](CC(N)=O)NC(=O)[C@@H](CC(=O)O)NC(=O)[C@@H](Cc3cnc[nH]3)NC(=O)[C@@H](Cc3ccccc3)NC(=O)[C@@H]([C@H](C)CC)NC(=O)[C@@H](CCCN)NC2=O)[C@@H](C)CC)CS1 (X1-LE[d(aIle)][dK][dOrn][dI][dF][dH][dD][dN]; lactam 4-C) | – | inactive |
| Nc1cc(Cl)c(NC2=NCCN2)c(Cl)c1 | 5.66% | – |
| CCOc1ccc(NC(=S)Nc2ccc(OCC)cc2)cc1 | -3.53% | – |
| CCc1ncnc2cc(OC)c(OC)cc12 | 23.2% | – |
| Cc1cc(=O)c(C(=O)N[C@@H](C(=O)N[C@@H]2C(=O)N3C(C(=O)O)=C(CSc4nnnn4C)CS[C@H]23)c2ccc(O)cc2)c[nH]1 | -3.43% | – |
| CC12CCC(C[N+](C)(CCC[N+](C)(C)C)C1)C2(C)C (configuration not stated) | 3.28% | – |
| CN1C(=O)C[C@@H](C(=O)N[C@@H](Cc2cnc[nH]2)C(=O)N2CCC[C@H]2C(N)=O)NC1=O | 3.29% | – |
| COC(=O)[C@H]1[C@H]2C[C@H]3c4[nH]c5ccccc5c4CCN3C[C@H]2CC[C@@H]1O | -1.09% | – |
| CC[C@@H](C)[C@H](N)C(=O)O | 6% | – |
| C/C(=C(/CCO)SSCC1CCCO1)N(C=O)Cc1cnc(C)nc1N (configuration not stated) | – | inactive |

| Compound | activity, negative = inhibition | Potency |
| --- | --- | --- |
| C=C(Nc1ccc(OCC)cc1)Nc1ccc(OCC)cc1 | – | inactive |
| O=C(O)/C=C/C(=O)Nc1ccc(S(=O)(=O)Nc2nccs2)cc1 | 5.83% | – |
| CC(C)=CCC/C(C)=C/CC/C(C)=C/CC/C(C)=C/CC1=C(C)C(=O)c2ccccc2C1=O | -13.4% | – |
| CO/N=C(\C(=O)N[C@@H]1C(=O)N2C(C(=O)O)=C(CSc3nc(C)c(CC(=O)O)s3)CS[C@H]12)c1csc(N)n1 | 9.22% | – |
| COc1ccc(/C=C/C(=O)O)cc1 | 4.53% | – |
| CO/N=C(\C(=O)N[C@@H]1C(=O)N2C(C(=O)[O-])=C(C[n+]3cccc4c3CCC4)CS[C@H]12)c1csc(N)n1 | 5.68% | – |
| NCC1CCC(C(=O)O)CC1 (configuration not stated) | 0.876% [at 32.6 µM] | – |
| CCN(CC)CCOC[C@H]1O[C@@H](O)[C@H](OCCN(CC)CC)[C@@H](O)[C@@H]1O | -3.35% | – |
| CCC(=O)OC(OP(=O)(CCCCc1ccccc1)CC(=O)N1C[C@H](C2CCCCC2)C[C@H]1C(=O)O)C(C)C (some centres not stated) | -6.79% | – |
| CC(C)=CCC/C(C)=C/CC/C(C)=C/CC/C=C(\C)CC/C=C(\C)CCC=C(C)C | – | inactive |
| CCCCCCCCCC(=O)NO | -25.4% | – |
| NCCO/C=C/[C@H](N)C(=O)O | 5.11% | – |
| N=C(N)n1cccn1 | 2.01% | – |
| Nc1c(CC(=O)O)cccc1C(=O)c1ccccc1 | – | inactive |
| Cc1ccc(C(C)(C)c2ccc(C)cc2)cc1 | -2.64% | – |
| CO[C@H]1C[C@H](O[C@H]2[C@H](C)[C@@H](O[C@@H]3O[C@H](C)C[C@H](N(C)C)[C@H]3O)[C@@H](C)C[C@]3(CO3)C(=O)[C@H](C)[C@@H](O)[C@@H](C)[C@@H](C)OC(=O)[C@@H]2C)O[C@@H](C)[C@@H]1O | -7.86% [at 32.6 µM] | – |
| CC[C@H]1OC(=O)C[C@@H](O)[C@H](C)[C@@H](O[C@@H]2O[C@H](C)[C@@H](O[C@H]3C[C@@](C)(O)[C@@H](O)[C@H](C)O3)[C@H](N(C)C)[C@H]2O)[C@@H](CC=O)C[C@@H](C)C(=O)/C=C/C(C)=C/[C@@H]1CO[C@@H]1O[C@H](C)[C@@H](O)[C@@H](OC)[C@H]1OC | – | inactive |
| O=C1c2c(O)cccc2[C@H]([C@@H]2O[C@H](CO)[C@@H](O)[C@H](O)[C@H]2O)c2cc(CO)cc(O)c21 | – | inactive |
